Measurements: PMC11995724, “Antibiotic target discovery by integrated phenotypic and activity-based profiling of electrophilic fragments” (Cell chemical biology, 2025)
Screen size: about 3,200 compounds; about 110 (3.4%) showed an effect of 50% or more. The sample as a whole holds a higher share of strong results than the screen did.

System: T1, V. cholerae SAD30
T1 construct: SAD30
Set-up: species or system S. aureus MSSA476 (TSB) or V. cholerae SAD30 (LB); 384-well bacterial growth screen at 25 uM, OD600 relative to DMSO control
Settings: relative growth, OD600, LB; 25 µM; inhibitor

First: CC(Cl)C(=O)NCCC1=CCCCCC1 (stereo not shown) [5-N19, 2-chloro-N-[2-(cyclohept-1-en-1-yl)ethyl]propanamide]
Second: CSc1ccccc1NC(=O)C(C)Cl (stereo not shown) [4-M12, 2-chloro-N-[2-(methylsulfanyl)phenyl]propanamide]
The “% of control remaining” value of the first is lower: 88.2631% for the first, 94.8889% for the second.

Compared with CN(Cc1ccc(N(C)C)cc1)C(=O)CCl.Cl [5-F06, 2-chloro-N-{[4-(dimethylamino)phenyl]methyl}-N-methylacetamide hydrochloride], CCC(NC(=O)CCl)c1ccc(C)cc1 (stereo not shown) [4-K17, 2-chloro-N-[1-(4-methylphenyl)propyl]acetamide] is higher in “% of control remaining” value: 92.298% for the first, 97.3043% for the second.

First: C=CC(=O)N1CCCn2cccc2C12CCOCC2 [1-A22, 1-{2',3',4',5'-tetrahydrospiro[oxane-4,1'-pyrrolo[1,2-a][1,4]diazepin]-2'-yl}prop-2-en-1-one]
Second: C=CC(=O)N1CCC(C(=O)N[C@H]2CC[C@@H]2O)(c2ccccc2)CC1 (racemic) [3-G08, rac-N-[(1R,2R)-2-hydroxycyclobutyl]-4-phenyl-1-(prop-2-enoyl)piperidine-4-carboxamide]
The “% of control remaining” value of the first is higher: 107.922% for the first, 93.3248% for the second.

Going from C=CC(=O)NCc1ccno1 [1-O07, N-[(1,2-oxazol-5-yl)methyl]prop-2-enamide] to C=CC(=O)NC1CC(C)Cc2cc(OC)ccc21 (stereo not shown) [3-L17, N-(6-methoxy-3-methyl-1,2,3,4-tetrahydronaphthalen-1-yl)prop-2-enamide], the “% of control remaining” value rises from 86.846% to 87.3259%.

First: O=C(CCl)NC(c1cc(F)ccc1F)C(F)F (stereo not shown) [7-F22, 2-chloro-N-[1-(2,5-difluorophenyl)-2,2-difluoroethyl]acetamide]
Second: CC(C)NC(=O)C(C#N)=Cc1ccccc1 [8-L05, 2-cyano-3-phenyl-N-(propan-2-yl)prop-2-enamide]
The “% of control remaining” value of the first is higher: 92.5161% for the first, 76.8865% for the second.

First: C=CC(=O)N(CCO)c1ccc(C(=O)O)cc1 [1-M10, 4-[N-(2-hydroxyethyl)prop-2-enamido]benzoic acid]
Second: C=CC(=O)N1CCC(C(=O)Nc2ccccc2NS(C)(=O)=O)CC1 [3-C06, N-(2-methanesulfonamidophenyl)-1-(prop-2-enoyl)piperidine-4-carboxamide]
The “% of control remaining” value of the first is lower: 88.6398% for the first, 107.793% for the second.

With C=CC(=O)N1CCC(C(=O)N(C)Cc2ccon2)CC1 [2-I14, N-methyl-N-[(1,2-oxazol-3-yl)methyl]-1-(prop-2-enoyl)piperidine-4-carboxamide] the “% of control remaining” value was 86.7992%.
